Screening data deposited in PubChem by Sanford-Burnham Center for Chemical Genomics.
In the library only some 3.9% were active in any assay of this set; here they are far more common.
KKLEB cytotox: counter-screen for CF NF-kB inhibitors: cytotoxicity; KKLEB CF airway cells viability, ATPlite luminescence, overnight; hits give low values; cells stimulated with P. aeruginosa culture filtrate; 0.36% of 360,000 active; activity change (cytotoxicity), % at 5 µM;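 active = corrected activity change at or below -50% at 5 µM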
CF NFkB block: inhibitors of cystic fibrosis induced NF-kB. AID 588850. inhibition, % at 5 µM. KKLEB NF-kB-GFP reporter, PAF-induced, GFP fluorescence overnight. 0.86% of 360,000 active;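 active = at least 50% inhibition at 5 µM, scaled per plate between neutral and stimulator controls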;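 note: PAF is a Pseudomonas aeruginosa culture filtrate used as stimulus; plate controls were PAF-stimulated DMSO wells for no effect and unstimulated DMSO wells for full effect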
Peg3 prom inh: reduces Peg3 promoter-driven luciferase expression in HeLa; HeLa PEG-Prom luciferase reporter, luminescence, overnight; inhibition, % at 20 µM; 1.7% of 360,000 active;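 active = inhibition of at least 50% at 20 µM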
TWEAK-Fn14 inh: blocks TWEAK-Fn14 interaction in a reporter cell assay | TWEAK-stimulated Fn14 reporter cells, luciferase luminescence, 8 h | inhibition, % at 10 µM | 2% of 360,000 active | AID 1159606; in the data active = inhibition above about 50%
HIF-2a block: HIF-2a inhibition; 0.72% of 360,000 active; AID 624352; 786-0 RCC cells HIF-2a reporter, luciferase luminescence, overnight; inhibition, % at 18.8 µM;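 active = inhibition of the luminescence signal of 40% or more relative to plate controls, in a single-dose primary screen at 18.75 µM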
TROY NFkB inh: inhibitors of TROY-dependent NF-kB signaling; Q293 LMP1-TROYcd NF-kB luciferase reporter, 4 h; inhibition, % at 10 µM; 0.98% of 360,000 active; AID 1347056;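 active = compounds whose plate-normalised and pattern-corrected inhibition of the luciferase reporter signal at the single screening dose is 50% or more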
The depositor's hits bear a star; · = no result shown.

SMILES	KKLEB cytotox	CF NFkB block	Peg3 prom inh	TWEAK-Fn14 inh	HIF-2a block	TROY NFkB inh
Oc1ccccc1-c1nnc(SCCN2CCOCC2)n1Cc1ccccc1	0.2	5.5	53.4*	9.2	-20.1	-5.2
CC1CCCC(C)N1C(=O)COC(=O)c1nn(C)c(=O)c2ccccc12 (configuration not stated)	-5.9	16.3	3.5	-1.0	9.5	3.3
COC(=O)Cc1ccc2sc(-c3ccccc3)nc2c1	-5.3	3.9	-112.6	55.9*	-183.4	12.0
CCc1ccc(-c2nc(CS(=O)CC(=O)NCCc3ccccc3)c(C)o2)cc1 (configuration not stated)	-7.7	11.2	-72.6	6.7	-86.7	-6.5
Cc1[nH]c2ccccc2c1C(=O)C(C)OC(=O)c1ccc([N+](=O)[O-])o1 (configuration not stated)	-8.8	0.0	19.9	6.3	1.1	-0.9
Cc1cc(C(=O)CSc2nc3ccccc3[nH]2)c(C)n1CC1CCCO1 (configuration not stated)	-27.9	13.9	102.5*	19.5	-56.5	41.8
CCN1C(=O)S/C(=C/c2ccc(Sc3nc4ccccc4[nH]3)o2)C1=O	-10.8	7.7	-33.6	79.2*	-45.4	31.7
COc1ccc(CC(=O)OCC(=O)NCc2ccc(F)cc2)cc1	-5.9	15.3	10.8	-32.7	11.1	-2.2
CC(C)(C)c1cc[n+](C2=C([O-])c3ccccc3C(=O)/C2=N\S(=O)(=O)c2ccccc2)cc1	-14.4	-1.6	15.5	79.5*	2.9	59.9*
CCOc1cc2c(cc1OCC)C(c1ccccc1)N(c1ccccc1)C(=O)C2 (configuration not stated)	-7.2	30.9	6.5	-2.4	26.4	4.2
C=CCn1c(SCC(=O)NCC2CCCO2)nc2sc(CC)cc2c1=O (configuration not stated)	-8.6	13.1	7.3	6.6	-2.1	-10.7
Cc1cc(/C=C2\SC(=S)N(C)C2=O)c(C)n1-c1ccccc1O	-8.3	9.0	-79.6	96.5*	-272.4	60.7*
NC(=O)C1CCCN(Cc2ccc(Cl)cc2)C1 (configuration not stated)	3.9	10.2	-10.8	-3.8	-29.5	-1.6
Cc1ccc(-c2csc(C3=C(O)CN(NC(=O)c4ccco4)C3=N)n2)cc1	6.8	-17.3	6.7	-25.6	-18.6	10.1
O[C@H]1C[C@H](c2ccccc2)N(CC2CCCCC2)C[C@@H]1n1cc(C2CC2)nn1	-10.0	3.3	-10.8	64.1*	-49.9	-19.2
O=C(Nc1ccc(Cl)c(Cl)c1)Nc1ccc(N2CCCC2)c(S(=O)(=O)Nc2ccccc2Cl)c1	-54.1*	62.4*	57.6*	68.3*	-21.2	21.0
Cc1cc(C)nc(SCC(=O)N2CCc3ccccc32)n1	2.4	13.4	-225.2	-11.3	-184.9	-37.1
N#Cc1c(Cl)nsc1NC(=O)c1ccccc1	-39.4	51.6*	-20.0	41.9	-122.2	21.6
CN(C)S(=O)(=O)c1cccc(NC(=O)c2cccc(S(=O)(=O)N3CCc4ccccc43)c2)c1	-5.5	19.5	37.6	60.3*	21.9	34.7
COc1ccc(C2=Nn3c(nnc3-c3ccccc3Cl)SC2)cc1OC1CCCC1	-9.2	46.2	19.8	7.9	29.0	52.7*
CCc1ccc(C2=NN(c3ccc(S(N)(=O)=O)cc3)C(c3ccc(F)cc3)C2)cc1 (configuration not stated)	-8.6	-2.0	67.0*	19.3	-21.6	-9.4
FC(F)(F)c1cc(N2CCNCC2)c2ccccc2n1	-10.4	10.4	7.7	-0.1	20.4	24.2
CCOC(=O)C1=C(C)NC(=O)NC1c1ccc(OCC(N)=O)cc1 (configuration not stated)	-21.1	-2.3	2.2	79.3*	11.7	·
CCCCCCN1C[C@H](n2cc(-c3ccc(F)cc3)nn2)[C@@H](O)C[C@@H]1c1ccc(Cl)cc1	-6.8	26.6	97.7*	15.5	4.4	-1.0
COc1ccccc1-c1nnc2sc(-c3ccc(N(C)C)cc3)nn12	-2.8	52.6*	-51.1	23.0	-15.4	23.8
COc1ccc(/C=N/NC(=O)Nc2cccc3nsnc23)cc1OC	-9.9	39.9	8.8	61.9*	-2.8	13.6
CC1CCN(C(=O)c2ccc(S(=O)(=O)Cc3cccc(F)c3)c([N+](=O)[O-])c2)CC1	-18.9	37.1	33.1	65.7*	21.6	36.3
